Measured values: PubChem BioAssay AID2685 (National Center for Advancing Translational Sciences (NCATS), 2010)
About 2,100 (0.66%) of roughly 320,000 compounds were called active. Another 53% or so got no clear call; they are omitted. Calls come from the whole dose curve; as a rule, active = well fitted inhibition curve with a large enough effect in the signal ratio, with a control signal flat (not every such curve was filed as active); inconclusive = small, poorly fitted or top-dose-only effect, or effect the other way, or a change in a side signal; inactive = flat fitted curve, though single readings scatter; the % refers to the signal ratio. The list comes from a sample in which actives are over-represented; it also holds similar structures and randomly drawn compounds.

Assay: qHTS Assay for Lipid Storage Modulators in Drosophila S3 Cells;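 for cell number change: cells counted by Cell Tracker Red CMTPX staining in the red channel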; for lipid storage change, negative = inhibition: % is set by controls: 0 for no effect and ±100 for the full control effect
Conditions: BODIPY lipid droplet fluorescence, 18-24 h, cells fed with added oleic acid; cell number change: measured here: cell count max response; series mostly up to 46.1 µM
Outline: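 Drosophila S3 cells got compounds at several concentrations plus oleic acid (400 uM solution). Laser-scanning cytometry with 488 nm excitation read lipid droplets at 500-530 nm and cells at 575-640 nm. Percent activity was relative to 20 uM Triacsin C.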
Potency is the fitted concentration of half-maximal effect.

Compound | Potency | cell number change [%] | outcome | lipid storage change, negative = inhibition
COc1ccc(-n2c(=S)[nH]c3cc(C(=O)NCc4ccccc4)ccc3c2=O)c(OC)c1 | inactive | 8.56 | – | –
CC(Oc1cccc(Cl)c1)C(=O)Nc1ccccc1N1CCCCC1 (stereo unspecified) | inactive | 7.85 | – | –
N#Cc1c(OCC(=O)c2ccccc2)nc2c(c1-c1ccco1)CCc1ccccc1-2 | 8.2 µM (active) | -13 | – | –
O=C(NCc1ccco1)C(c1ccc(F)cc1)N(CC1CCCO1)C(=O)Cn1nnc2ccccc21 (stereo unspecified) | inactive | -18.6 | – | –
COc1ccc(NC(=O)CCCNC(=O)Cn2cnc3sc(C)c(C)c3c2=O)cc1OC | inactive | 19.7 | – | –
O=C(NC(Cc1ccccc1)C(=O)O)/C(=C/c1ccccc1)NC(=O)c1ccccc1 (stereo unspecified) | inactive | -7.82 | – | –
CC(C)(C)NC(=O)CCc1nnc(Cc2c[nH]c3ccccc23)o1 | inactive | -0.239 | – | –
CC(=O)Nc1sc(C)c(C)c1CN1CCN(S(=O)(=O)c2ccccc2)CC1 | inactive | – | – | –
O=c1c(Cl)c(NCc2ccco2)cnn1C12CC3CC(CC(C3)C1)C2 | inactive | -8.21 | – | –
CC(C)OCCCNC(=O)CCC(=O)NNc1nc2ccccc2c2nc(-c3ccccc3)nn12 | 11.6 µM (active) | -5.84 | – | –
COc1cccc(NC(=O)C2CCC(CNC(=O)[C@@H]3Cc4ccccc4CN3)CC2)c1 (stereo partly specified) | inactive | 0.236 | – | –
CCOC(=O)C(=O)C1=C(N2CCOCC2)/C(=C\c2cccc([N+](=O)[O-])c2)CC1 | inactive | -9.52 | – | –
CCC(=O)N1CCN(c2ccc(NC(=O)c3ccc4c(c3)OCCO4)cc2)CC1 | inactive | 25.3 | – | –
CCCC1(C(=O)OCC)NC(c2ccc(O)cc2)C2C(=O)N(c3ccc4c(c3)OCCO4)C(=O)C21 (stereo unspecified) | 18.4 µM (active) | – | – | –
O=C(NCc1ccc(N2CCCC2=O)cc1)c1ccc(F)cc1 | inactive | 1.24 | – | –
O=C(O)c1ccc(S(=O)(=O)/N=C2\C=C(Nc3ccccc3F)C(=O)c3ccccc32)cc1 | 6.51 µM (active) | 2.14 | – | –
COC(=O)C(NC(=O)c1ccccc1C)(Nc1ncc(S(=O)(=O)c2ccc([N+](=O)[O-])cc2)s1)C(F)(F)F (stereo unspecified) | inactive | -2.46 | – | –
Cc1cc(=O)oc2cc(OCC(=O)OCC(=O)Nc3ccc(C(N)=O)cc3)ccc12 | inactive | 4.9 | – | –
CC(C)CC(NC(=O)C(NC(=O)OC(C)(C)C)C(C)C)C(N)=O (stereo unspecified) | inactive | 1.19 | – | –
CN(C)c1cccc(C(=O)NCc2ccccc2Cl)c1 | inactive | – | – | –
CCN(C(=O)c1ccc(NC(C)=O)cc1)c1ccccc1 | inactive | -17 | – | –
Cc1[nH]c2ccccc2c1C(c1ccccn1)N1CCC(C(N)=O)CC1 (stereo unspecified) | inactive | -13.7 | – | –
CCN(C(=O)CSc1nnc(-c2ccccc2)n1C)C1CCS(=O)(=O)C1 (stereo unspecified) | inactive | – | – | –
Cc1ccc(-n2ncc3c(=O)n(-c4ccc(C)c(C)c4)c(C)nc32)cc1 | inactive | -21 | – | –

Compound | Potency | cell number change [%] | outcome | lipid storage change, negative = inhibition
Cc1nn(C)cc1C(C(=O)NC1CCCCC1)N(CCc1ccccc1)C(=O)c1cnccn1 (stereo unspecified) | inactive | 19.3 | – | –
CC1=[N+]([O-])C(C)(C)C(C)N(O)C1=O (stereo unspecified) | inactive | 1.53 | – | –
Cc1c(OCC(=O)NCCCN2CCOCC2)ccc2c3c(c(=O)oc12)CCC3 | inactive | -21.2 | – | –
COCCNC(=O)Cn1nc(C(F)(F)F)c(Cl)c1C | inactive | -6.82 | – | –
CCOc1cc(/C=N/NC(=O)c2ccccn2)ccc1OC(=O)c1ccc(F)cc1 | inactive | 5.41 | – | –
CCOc1ccc(/C=C/c2nc(C#N)c(NCCCOC)o2)cc1 | 18.4 µM (active) | -10.5 | – | –
COc1ccc(-c2nc(/C=C3\C(C)=Nc4ccccc43)c(O)o2)cc1 | inactive | 8.93 | – | –
O=C(CCCc1ccccc1)N1CCc2ccccc21 | inactive | 4.72 | – | –
Cc1cc(Br)ccc1NC(=O)CNC(=O)CSc1ncccn1 | inactive | -9.9 | – | –
O=C(Nn1cnc2ccccc2c1=O)c1ccccc1F | inactive | -5 | – | –
Cc1cccc(N2CCN(C(=O)C(NS(=O)(=O)c3cccs3)c3ccccc3)CC2)c1C (stereo unspecified) | inactive | -2.06 | – | –
Cc1ccc(N(C)S(=O)(=O)c2cccc(C(=O)NCC(c3ccco3)N3CCCC3)c2)cc1 (stereo unspecified) | 7.31 µM (active) | -25.8 | – | –
CCOc1ccc(-n2c(=O)cc(N3CCN(c4ccc(F)cc4)CC3)[nH]c2=O)cc1 | inactive | 10.6 | – | –
CCOC(=O)C1(CC2CC2)CCN(C(=O)c2cc(C3CC3)nc3ccccc23)CC1 | 25.9 µM (active) | -20.4 | – | –
Cc1cc(C)c(NC(=O)CS(=O)CC(=O)NCC2CCCO2)c(C)c1 (stereo unspecified) | inactive | 3.77 | – | –
OCCN(CCO)c1nc(-c2ccccc2)nc2c1oc1ccccc12 | inactive | -3.98 | – | –
O=C(O)c1ccc(NC(=O)C2CC=CCC2C(=O)O)cc1 (stereo unspecified) | 0.184 µM (active) | 3.62 | – | –
N=c1oc2ccccc2cc1C(=O)Nc1ccc(F)cc1 | inactive | 0.805 | – | –
Cc1cc(=O)oc2cc(OC(C)C(=O)NCCCn3ccnc3)ccc12 (stereo unspecified) | inactive | 5.93 | – | –
O=S(=O)(c1cccc(C(F)(F)F)c1)N1CCCC1c1cccnc1 (stereo unspecified) | inactive | 4.77 | – | –
O=C(NC1CC1)c1ccc(S(=O)(=O)NCC2CCCCC2)cc1 | inactive | 6.17 | – | –
O=C(Nc1cccc(O)c1)c1ccccc1 | inactive | – | – | –
O=C(O)c1c2c(nc3ccc(F)cc13)CCC2 | inactive | -14.4 | – | –
CCOC(=O)N1CCN(C2=C(NS(=O)(=O)c3ccc(NC(C)=O)cc3)C(=O)c3ccccc3C2=O)CC1 | 18.4 µM (active) | -22.6 | – | –

Compound | Potency | cell number change [%] | outcome | lipid storage change, negative = inhibition
CC1=NN(Cc2cc(C(C)(C)C)c(O)c(C(C)(C)C)c2)C(=O)C1 | 16.4 µM (active) | -27.5 | – | –
COCCNCc1ccccc1 | 18.4 µM (active) | -17.8 | – | –
Cc1ccccc1CCNC(=O)C1CCCN(c2cnccn2)C1 (stereo unspecified) | inactive | -4.78 | – | –
Cc1ccc(OCC(=O)Nc2ccc(N3CCN(S(C)(=O)=O)CC3)cc2)cc1 | inactive | 18.1 | – | –
CC1=C(C(=O)Nc2ccccc2)C(c2cccs2)NC(=O)N1 (stereo unspecified) | inactive | -4.1 | – | –
CCCOc1ccc(CCC(=O)O)cc1 | inactive | 1.83 | – | –
C=CCN(C(=O)c1csnn1)C(C(=O)NC1CCCC1)c1ccccc1 (stereo unspecified) | inactive | 15.2 | – | –
CCOC(=O)N1CCC(NC(=O)c2oc3c(F)cccc3c2C)CC1 | inactive | -4.45 | – | –
COC(c1ccccc1)c1nnc(CCC(=O)N2CCCCCCC2)o1 (stereo unspecified) | inactive | 7.76 | – | –
Cc1ccc(NS(=O)(=O)c2ccc(-c3ccc(=O)[nH]n3)o2)c(C)c1 | inactive | 3.54 | – | –
Cc1cc(C)cc(NC(=O)N2CCCC2C(=O)NCc2ccco2)c1 (stereo unspecified) | inactive | 4.2 | – | –
CC(=O)Nc1ccc(C(=O)NNC(=O)c2ccc(Cl)cc2)cc1 | inactive | – | – | –
Cc1ccccc1NC(=O)C(C)c1cccc(C(=O)c2ccccc2)c1 (stereo unspecified) | inactive | 28.9 | – | –
N#Cc1ccc(-c2csc(-c3ccno3)n2)cc1 | inactive | 9.9 | – | –
CNC(=O)Nc1cccc(C(F)(F)F)c1 | inactive | 3.39 | – | –
CCOC(=O)C1CCCN(C(=O)C2CCN(S(=O)(=O)c3c(C)noc3/C=C/c3ccccc3F)CC2)C1 (stereo unspecified) | inactive | 2.99 | – | –
COc1ccc(-c2ccc(SCC(=O)N3c4ccccc4CC3C)nn2)cc1OC (stereo unspecified) | inactive | – | – | –
Cc1ccc(S(=O)(=O)N2CCOC2CNC(=O)C(=O)NCCCN2CCOCC2)cc1 (stereo unspecified) | – | -5.14 | inactive [at 0.369 µM] | –
Cc1ncsc1C(=O)NCc1ccc(N2CCCC2=O)cc1 | 2.59 µM (active) | – | – | –
COCCOC(=O)c1c(NC(=O)COC(=O)Cc2cccc(OC)c2)sc(C(N)=O)c1C | 6.51 µM (active) | – | – | –
CCOC(=O)C1=C(COc2ccccc2)NC(=O)NC1c1cccc([N+](=O)[O-])c1 (stereo unspecified) | 9.2 µM (active) | 3.89 | – | –
Cc1sc2nc(CN3CCOCC3)[nH]c(=O)c2c1-c1ccccc1 | inactive | -18.1 | – | –
COCCNC(=O)c1ccc2c(c1)S(=O)(=O)c1cc(Cl)ccc1C2=O | 5.8 µM (active) | 9.21 | – | –
O=C(CSc1ccc(-c2ccccn2)nn1)NCc1ccccc1 | inactive | 3.17 | – | –

Compound | Potency | cell number change [%] | outcome | lipid storage change, negative = inhibition
Cc1cccc(OCCOCCN2CCOCC2)c1C | inactive | 8.47 | – | –
O=[N+]([O-])c1cccc(S(=O)(=O)NCCc2ccccc2)c1 | inactive | -15.1 | – | –
Cc1cc(C)cc(NC(=O)Cc2ccc(-n3cccc3)cc2)c1 | inactive | -7.37 | – | –
O=C(CCN1C(=O)NC2(CCCC2)C1=O)Nc1cccc(S(=O)(=O)N2CCOCC2)c1 | inactive | 2.63 | – | –
COCCn1c(SCC(=O)Nc2ccc(F)cc2)nc2ccccc2c1=O | inactive | 3.47 | – | –
CCOc1cc(-c2ccc3c(c2)OCO3)cc(=O)c2c(C)oc(C)c12 | inactive | -26.2 | – | –
CN(Cc1c(F)cccc1Cl)C(=O)CNC(=O)c1cccs1 | inactive | -5.78 | – | –
O=C(Nc1ccc(C2CC2(Cl)Cl)cc1)c1cccc([N+](=O)[O-])c1 (stereo unspecified) | 20.6 µM (active) | -18.3 | – | –
O=C(NCC(=O)N(Cc1cccs1)C(C(=O)NC1CCCC1)c1ccncc1)c1ccco1 (stereo unspecified) | inactive | – | – | –
O=C(Nc1ccc(N2CCCC2)c(Cl)c1)c1ccc([N+](=O)[O-])o1 | inactive | 2.06 | – | –
CC(C)C(NC(=O)C12CC3CC(CC(C3)C1)C2)C(=O)N/N=C/C1=C(N2CCOCC2)C(=C\c2cccc([N+](=O)[O-])c2)/CC1 (stereo unspecified) | inactive | 9.26 | – | –
CC(C)c1ccc(OCCCN2CCCC2)cc1 | inactive | 0.741 | – | –
Cc1nc2c(C(=O)N3CCOCC3)cnn2c(C)c1Cc1ccc(Cl)cc1 | inactive | -21.6 | – | –
Clc1ccccc1C1CC(c2ccccc2)=Nc2ccccc2N1 (stereo unspecified) | inactive | -20.8 | – | –
O=C(/C(=C/c1ccccc1)c1ccccc1)N1CCCCC1 | inactive | -13.6 | – | –
COc1ccc(NC(=O)CSc2nc3scc(C)c3c(=O)[nH]2)cc1 | inactive | 11.6 | – | –
COc1cccc(C(=O)Nc2ccc(C3CC3(Cl)Cl)cc2)c1 (stereo unspecified) | – | – | – | 15.6% [at 9.22 µM] (inactive)
CSC1=NNC(c2ccc(C(C)(C)C)cc2)=NN1 | inactive | 21 | – | –
CCOC(=O)C(=O)NNc1ccc(Cl)cc1 | inactive | 0.213 | – | –
CCc1cc(=O)oc2c3c(cc(OCC(=O)NCc4cccnc4)c12)OC(C)(C)CC3 | 7.31 µM (active) | 1.59 | – | –
Cc1ccc(NS(=O)(=O)c2ccc(NS(=O)(=O)c3cccs3)cc2)cc1 | inactive | – | – | –
O=C(C1CCC1)N1CCc2cc(S(=O)(=O)N3CCN(c4ccccn4)CC3)ccc21 | inactive | -12.3 | – | –
